From PubChem BioAssay come the findings set out here.

Active and inactive are the calls of the source. Unless noted, no rule for the calls is given here.

Tested on in the first test: not listed separately
Nature of the test: human hepatoma cell viability loss – ATP luminescence, cytotoxicity control for P. falciparum antimalarial project, primary screen (AID 2303;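 active = inhibition above 50%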;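 also: 0% = DMSO wells and 100% = digitonin-killed cells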). The note with it: HepG2 viability, 24-48 h, at 10 µM, active compounds read high.
Consider `Cc1[nH]c(C)c(-c2csc3ccccc23)c(=O)c1Cl`, for which the inhibition was 7% (inactive). As for `COc1cc2nc(N3CCN(C(=O)c4cccc(I)c4)CC3)nc(N)c2cc1OC`, the inhibition is 11% (inactive).

On to `Cc1cc(NC(=O)c2cccs2)ccc1OC1CCN(Cc2ccc(C#N)cc2)CC1`, for which the inhibition was 34% (inactive). On the same count and under the same terms, the same measure for `COc1ccc(NC(=O)c2ccc(-c3nc(-c4cccc(C(F)(F)F)c4)cs3)cc2)cc1N1CCN(C)CC1`: 29% (inactive); for `CC(C)C[C@@H](CNC[C@H](CC(C)C)NC(=O)OC(C)(C)C)NC(=O)OC(C)(C)C`: 4% (inactive); for `COc1cc(NCC(CN)Cc2ccc3c(c2)OCO3)nc2ccccc12` (stereo not drawn): 41% (inactive). The same measure, in the same setting: under `Cc1cc2nc(-c3ccc(SCC(=O)Nc4ccc5c(c4)OCCO5)nc3)[nH]c2cc1C` stands 17% (inactive); under `O=C(C=Cc1ccc(Cl)c(Cl)c1)NCCCCCN1CCCC(CCCNC(=O)c2cccs2)C1` (stereo not drawn), 24% (inactive).

The target of the next test is L-lactate dehydrogenase (Plasmodium falciparum (isolate CDC / Honduras)) (UniProt Q27743). The test is described as follows: PfLDH activity inhibition – cell lysate, 3D7 strain, counter-screen for P. falciparum growth inhibition project (AID 2304).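 Also: 0% = vehicle and 100% = reference inhibitor.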 The note with it: P. falciparum 3D7 crude extract, LDH APAD/NBT absorbance; at 2 µM; active compounds read high.
L-lactate dehydrogenase (Plasmodium falciparum (isolate CDC / Honduras)), sequence (Q27743 whole entry, looked up): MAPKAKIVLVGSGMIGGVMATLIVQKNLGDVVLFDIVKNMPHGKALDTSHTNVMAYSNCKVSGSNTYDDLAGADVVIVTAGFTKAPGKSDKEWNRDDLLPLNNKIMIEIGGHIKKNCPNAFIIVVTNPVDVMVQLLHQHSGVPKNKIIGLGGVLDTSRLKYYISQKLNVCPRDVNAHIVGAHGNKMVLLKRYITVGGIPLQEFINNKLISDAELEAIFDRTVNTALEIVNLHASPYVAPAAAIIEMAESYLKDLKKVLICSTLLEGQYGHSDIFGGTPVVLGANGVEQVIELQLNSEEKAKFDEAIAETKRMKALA
In the case of `CN(Cc1ccncc1)C(Cc1ccccc1)C1CCN(Cc2ccc(O)c(Cl)c2)CC1` (stereo not drawn), the inhibition is -4% (inactive). Regarding `Clc1ccccc1CN1CCC(NCc2cccc(-n3ccnc3)c2)CC1`, the inhibition was -3% (inactive).

For the compound `CCN1CCC(N(Cc2ccc(-c3ccc(C(F)(F)F)cc3)cc2)C(=O)Cn2c(CCc3cccc(F)c3F)cc(=O)c3cn(C)nc32)CC1`, the inhibition was 2% (inactive).

Consider `CC[C@H]1CN2CCc3cc(OC)c(OC)cc3[C@@H]2C[C@@H]1CC1=NCCc2c1[nH]c1ccc(OCc3ccccc3)cc21`, for which the inhibition was -2% (inactive). Same read-out and setting: the same measure for `Nc1ncc(-c2ccsc2)c2ccc(-c3cnc[nH]3)cc12`: -7% (inactive); for `Cc1c(C)c2c(c(C)c1O)CC[C@@](C)(C(=O)N1CCC(CCN3CCC(c4c[nH]c5ccccc45)CC3)CC1)O2`: 6% (inactive).

`Cc1ccc(NC(=O)Nc2ccc(Cl)cc2)cc1-c1cccc(C(=O)Nc2ccc(F)cc2)c1`: the inhibition was 5% (inactive). On the same count and under the same terms, under `N#Cc1cc([N+](=O)[O-])ccc1-n1nc(C(N)=O)n(Cc2cccc(F)c2)c1=S` stands -4% (inactive). Same read-out and setting: the same measure for `Cc1ccccc1C1CCN(C2CCC(NC(=O)c3ccc(-c4cc(C(F)(F)F)nn4C)s3)CC2)CC1` (stereo not drawn): -2% (inactive); for `CC1(C)N=C(N)N=C(N)N1OCc1cc2ccccc2cc1CON1C(N)=NC(N)=NC1(C)C`: -5% (inactive); for `Cc1cc(N[C@@H](CC(C)C)C(=O)NCc2cccs2)nc(NCCc2ccc(F)cc2)n1`: -2% (inactive). On to `O=C(N[C@@H](Cc1ccccc1)[C@H](O)CNC1CCCCC1)c1cc(C2CCCC2)cc(N2CCCC2=O)c1`, for which the inhibition was 0% (inactive). On to `O=C(Nc1ccc(Cl)cc1)c1ccc(CN2CCCN(Cc3cccc(O)c3)CC2)cc1`, for which the inhibition was 4% (inactive). Consider `COc1ccc(N2CCN(CCCCNC(=O)c3ccc(NC(=O)c4cc(C(F)(F)F)cc(C(F)(F)F)c4)cc3)CC2)cc1OC`, for which the inhibition was 1% (inactive). Take `CS(=O)(=O)CCNCc1cc(-c2cc3ncnc(Nc4ccc(OCc5cccc(F)c5)c(Cl)c4)c3s2)cs1`: the inhibition was -2% (inactive).

As to `OCC1CCN(Cc2cccc(-c3cccc(-c4nc5ccc(C(F)(F)F)cc5[nH]4)c3)c2)CC1`, the inhibition is -3% (inactive).

For the compound `CCN(CCCNc1nc(=S)[nH]c2cc(OC)c(OC)cc12)c1ccccc1`, the inhibition was -2% (inactive). For `Cc1cc(=O)[nH]c(/N=C(/N)NOCc2ccccc2)n1`, the inhibition is 0% (inactive).

Regarding `O=C(Nc1cccc(-c2ccc(-c3nc4ccccc4[nH]3)cc2)c1)Nc1ccc(F)c(F)c1F`, the inhibition was 5% (inactive). `CC(C)c1ccc(NS(=O)(=O)c2cccc(C(=O)NC3CCN(CC4CCCCC4)CC3)c2)cc1`: the inhibition was 0% (inactive).

For the compound `CC(C)(C)c1ccc2nc(-c3ccc(/C=C/C(=O)NC4CCN(Cc5ccccc5)CC4)cc3)[nH]c2c1`, the inhibition is -2% (inactive).

Regarding `COc1cccc(C=NNc2cc(C)nc3c(OC)cccc23)c1`, the inhibition is -6% (inactive). For the compound `O=C(/C=C/c1ccc(Cl)c(Cl)c1)NCCCCCN1CCCC(CNC(=O)Nc2ccc(Oc3ccccc3)cc2)C1` (stereo not drawn), the inhibition was -2% (inactive). The same measure, in the same setting: under `CC(C)CNCc1cccc(-c2cccc(CN(CCN(C)C)C(=O)NCCc3ccccc3)c2)c1` stands -4% (inactive); under `CC(C)(c1ccccc1)c1ccc(O)c(CN2CCOCC2)c1`, 2% (inactive). The same measure, in the same setting: under `CC1CCN(C(=O)C(Cc2c[nH]c3ccccc23)NS(=O)(=O)c2ccc(Cl)cc2)CC1` (stereo not drawn) stands -4% (inactive). For `O=C1NC(=O)C(c2ccc(Cl)cc2)=C1Nc1cccc(S(=O)(=O)C(F)(F)F)c1`, the inhibition was -2% (inactive). With `COc1ccc(N2C(=O)c3c(c4ccccc4n3C)C2c2ccccc2O)cc1` (stereo not drawn), the inhibition was 3% (inactive).

With `CCCCC(=O)Nc1nonc1-c1ccc(OCC)c(OCC)c1`, the inhibition was -1% (inactive). Consider `CN(C(=O)/C=C/c1c(Cl)cccc1Cl)C1CCN(CCCCCNC(=O)/C=C/c2ccc(Cl)c(Cl)c2)CC1`, for which the inhibition was 4% (inactive). The same measure, in the same setting: the same measure for `CCn1c(-c2cc(C)on2)nc2cnc(Oc3ccc(C(=O)N4CC(=O)N(C)C4C(C)(C)C)cc3)cc21` (stereo not drawn): 4% (inactive); for `COc1cc2nc(N3CCC(CNC(=O)c4ccc(-c5ccc(C(=O)N(C)C)cc5C)cc4)CC3)nc(N3CCN(C)CC3)c2cc1OC`: -10% (inactive). As for `Cc1[nH]c(C)c(-c2csc3ccccc23)c(=O)c1Cl`, the inhibition is 6% (inactive). The same measure, in the same setting: under `COc1cc2nc(N3CCN(C(=O)c4cccc(I)c4)CC3)nc(N)c2cc1OC` stands 2% (inactive).

As for `Cc1cc(NC(=O)c2cccs2)ccc1OC1CCN(Cc2ccc(C#N)cc2)CC1`, the inhibition was 4% (inactive). Same read-out and setting: under `COc1ccc(NC(=O)c2ccc(-c3nc(-c4cccc(C(F)(F)F)c4)cs3)cc2)cc1N1CCN(C)CC1` stands 6% (inactive); under `CC(C)C[C@@H](CNC[C@H](CC(C)C)NC(=O)OC(C)(C)C)NC(=O)OC(C)(C)C`, 1% (inactive). Same read-out and setting: under `COc1cc(NCC(CN)Cc2ccc3c(c2)OCO3)nc2ccccc12` (stereo not drawn) stands 0% (inactive). With `Cc1cc2nc(-c3ccc(SCC(=O)Nc4ccc5c(c4)OCCO5)nc3)[nH]c2cc1C`, the inhibition is 9% (inactive). Same read-out and setting: the same measure for `O=C(C=Cc1ccc(Cl)c(Cl)c1)NCCCCCN1CCCC(CCCNC(=O)c2cccs2)C1` (stereo not drawn): 1% (inactive).
